T1: hADAR2d (ADAR2 deaminase domain, hADAR2-D WT) (Homo sapiens)
T1 chain: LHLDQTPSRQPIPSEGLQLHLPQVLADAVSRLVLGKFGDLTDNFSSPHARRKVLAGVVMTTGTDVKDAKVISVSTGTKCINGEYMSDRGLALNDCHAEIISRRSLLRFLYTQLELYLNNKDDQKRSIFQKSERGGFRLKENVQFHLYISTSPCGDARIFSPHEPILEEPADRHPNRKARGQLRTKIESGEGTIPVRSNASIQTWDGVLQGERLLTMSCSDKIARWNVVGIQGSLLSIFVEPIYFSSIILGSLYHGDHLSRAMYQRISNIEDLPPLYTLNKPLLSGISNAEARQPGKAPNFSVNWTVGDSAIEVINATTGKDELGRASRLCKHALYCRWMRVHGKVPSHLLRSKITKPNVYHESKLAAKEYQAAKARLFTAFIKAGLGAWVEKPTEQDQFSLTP


Legend:
[1] = biological target: T1, hADAR2d (ADAR2 deaminase domain, …); assay: deamination rate, 300 nM enzyme; details: tags: Ni-NTA purified (His10, TEV site); label: internal 32P
Method: For the partially 2′-deoxy-modified substrates, the final reaction volume was 10 μL. The final enzyme concentration was 300 nM. The final RNA concentration was 10 nM. The final reaction solution contained 16 mM Tris-HCl, pH 7.4, 3.3% glycerol, 1.6 mM EDTA, 0.003% NP-40, 60 mM KCl, 7.1 mM NaCl, 0.5 mM DTT, 160 units/mL RNasin, and 1 μg/mL yeast tRNA. Reactions were quenched by adding 190 μL 95° C. nuclease-free water followed by incubation at 95° C. for 5 minutes. Deaminated products were purified by phenol-chloroform extraction and ethanol precipitation. The product-containing solution was lyophilized to dryness and suspended in 50 μL of 1×TE solution, followed by digestion with nuclease P1. The resulting 5′-mononucleotides were resolved by thin-layer chromatography (TLC, Macherey-Nagel) (22). The TLC was visualized by exposure to storage phosphor imaging plates (Molecular Dynamics) on a Typhoon phosphorimager (Molecular Dynamics) and quantified by volume integration using ImageQuant software (Molecular Dynamics). […] Statistical significance between groups was determined by t tests using QuickCalcs (GraphPad Software). hADAR2 wt deamination was carried out twice, deamination with other proteins was carried out in triplicate.

[2] = biological target: T1, hADAR2d (ADAR2 deaminase domain, …); assay: rate stated as similar to substrate b; details: tags: Ni-NTA purified (His10, TEV site); label: internal 32P
Method: This reconstituted solution was heated to 65° C. for 5 minutes. After the solution was slowly cooled to room temperature, 1.5 μL of RNasin ([…]), 5 μL of 4 mM ATP, and 1 μL of T4 DNA ligase (400 U/μL) were added to the solution so that the final reaction volume was 20 μL . The reaction was incubated at 30° C. for 2 hours, then 2 μL of 40 μM trap DNA were added to the splint ligation reaction. The splint ligation products were purified as described above. Purified ³²P labeled top strand was hybridized with the corresponding bottom strand 24-nt oligonucleotide as described above. Deamination reactions were carried out as previously described (21) with the following modifications. For the partially 2′-deoxy-modified substrates, the final reaction volume was 10 μL. The final enzyme concentration was 300 nM. The final RNA concentration was 10 nM. The final reaction solution contained 16 mM Tris-HCl, pH 7.4, 3.3% glycerol, 1.6 mM EDTA, 0.003% NP-40, 60 mM KCl, 7.1 mM NaCl, 0.5 mM DTT, 160 units/mL RNasin, and 1 μg/mL yeast tRNA. Reactions were quenched by adding 190 μL 95° C. nuclease-free water followed by incubation at 95° C. for 5 minutes. […] The TLC was visualized by exposure to storage phosphor imaging plates (Molecular Dynamics) on a Typhoon phosphorimager (Molecular Dynamics) and quantified by volume integration using ImageQuant software (Molecular Dynamics). […]

Binder | relative deamination rate [1] [fold slower than N1] | binding signal [2] [fold slower than N1]
partially deoxy duplex (substrate b) (mixed, 2'-deoxy at top UAGA and at bottom C opposite edited A) RNA 1: GCUCGCGAUGCUAGAGGGCUCUGC RNA 2: GCAGAGCCCCCCAGCAUCGCGAGC | ~15 | –
partially deoxy duplex (substrate c) (mixed, 2'-deoxy at top UAGA) RNA 1: GCUCGCGAUGCUAGAGGGCUCUGC RNA 2: GCAGAGCCCCCCAGCAUCGCGAGC | – | ~15

Reference: US20200407704, “FUSION PROTEINS AND METHODS FOR SITE-DIRECTED GENOME EDITING” (The Regents of the University of California, published 2020)
